According to PubChem BioAssay AID602330 (Sanford-Burnham Center for Chemical Genomics, 2012):
The whole screen tested about 1,900 compounds, of which about 85 (4%) were called active. A selection follows. A number with no mark means an inactive call. Rule as the data show it: active = inhibition above about 40%; inactive = the rest.

target: 72 kDa type IV collagenase (Homo sapiens) (UniProt P08253); experiment: inhibitors of human MMP-2 protease – biochemical, fluorescence, single concentration, counter-screen for RPN11 inhibitor project, confirmation (AID 602330); details: recombinant MMP-2, FRET peptide cleavage fluorescence; at 20 µM; active compounds read high;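 also: human MMP-2 activated beforehand with APMA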
Sequence (P08253 whole entry, looked up): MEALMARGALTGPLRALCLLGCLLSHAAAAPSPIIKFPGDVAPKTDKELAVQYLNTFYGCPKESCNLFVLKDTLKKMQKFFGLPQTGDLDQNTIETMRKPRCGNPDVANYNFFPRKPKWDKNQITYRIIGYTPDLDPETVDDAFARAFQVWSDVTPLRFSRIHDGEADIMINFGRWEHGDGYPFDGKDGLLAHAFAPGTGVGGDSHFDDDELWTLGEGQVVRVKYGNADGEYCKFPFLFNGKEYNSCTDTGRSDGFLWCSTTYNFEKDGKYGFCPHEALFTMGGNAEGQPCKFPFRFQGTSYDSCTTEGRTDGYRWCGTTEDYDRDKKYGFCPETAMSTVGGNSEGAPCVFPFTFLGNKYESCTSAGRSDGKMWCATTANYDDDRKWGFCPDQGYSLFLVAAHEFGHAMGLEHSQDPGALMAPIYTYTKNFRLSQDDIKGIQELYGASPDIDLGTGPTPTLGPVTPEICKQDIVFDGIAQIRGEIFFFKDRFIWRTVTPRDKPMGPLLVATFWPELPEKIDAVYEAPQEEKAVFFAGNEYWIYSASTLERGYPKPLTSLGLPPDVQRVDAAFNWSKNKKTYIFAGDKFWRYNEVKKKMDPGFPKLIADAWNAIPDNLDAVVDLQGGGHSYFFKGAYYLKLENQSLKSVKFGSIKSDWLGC

Row | SMILES | inhibition
1 | C=CC1=C(C(=O)O)N2C(=O)[C@@H](NC(=O)/C(=N/OCC(=O)O)c3csc(N)n3)[C@H]2SC1 | 35.4%
2 | Cc1nc2ccccc2n1C(=O)N1CCOCC1 | -8.73%
3 | COc1cc(/C=C2/SC(=S)N(Cc3ccccc3)C2=O)cc(OC)c1O | -7.17%
4 | CC(C)(C)NC(=O)CSC(=Nc1ccccc1F)NC#N | -28.4%
5 | CC1CCN(c2ccc3c(c2)S(=O)(=O)c2cc(C(=O)O)ccc2C3=O)CC1 | -51.3%
6 | Cc1ccc(NC(=O)CN2CCc3ccccc3C2)cc1 | -29.5%
7 | CN(C)CCOC1c2ccccc2-c2ccccc21 | -31.6%
8 | COC1=C/C(=C/c2c(N)n3nc(CC(=O)N4CCOCC4)sc3nc2=O)C=CC1=O | 12%
9 | Oc1ccc(/C=N/Nc2nc(-c3ccccc3F)nc3ccccc23)c(O)c1 | -56.3%
10 | Cc1ccc(-c2nnc(-c3ccc(NC(=O)c4cccs4)cc3)o2)cc1 | -49.7%
11 | CCN1CCN(c2cc3nc(C)n(Cc4ccccc4)c(=O)c3cc2NC(=O)c2ccccc2F)CC1 | -12.5%
12 | CCCCCCCCCCOC(=O)Cn1c(COc2cccc(OC)c2)[n+](C)c2ccccc21 | -10.1%
13 | CCCS(=O)(=O)N1CCCC(C(=O)NCc2ccco2)C1 (stereo not given) | -7.67%
14 | Cc1nc2ccc(C(=O)N3CCSCC3)cc2s1 | -42.3%
15 | Cc1cccc(OCc2nnc(SCc3nc4cc(C(F)(F)F)ccc4c(=O)[nH]3)o2)c1 | 18.2%
16 | O=C(OCc1cc2ccccc2[nH]c1=O)c1cccnc1 | -65.4%
17 | CCC/C=C(\CCC)C(NC(=O)Cc1ccccc1)c1ccc(C(=O)OC)cc1 (stereo not given) | -6.21%
18 | CC(=O)/C(=N\Nc1ccc(Cl)cc1Cl)Sc1cccc2cccnc12 | -27.9%
19 | CCOc1ccc(-n2c(O)c(/C=N/c3ccnn3Cc3ccncc3)c3ccccc3c2=O)cc1 | 1.46%
20 | Cc1oc2c(C)c3oc(=O)c(CC(=O)N[C@@H](CC(C)C)C(=O)N[C@@H](Cc4ccccc4)C(=O)O)c(C)c3cc2c1C | -12.8%
21 | CC(=O)c1sc(N/N=C/c2ccc(C(C)C)cc2)nc1C | 20.1%
22 | NC(N)=N/N=C/c1ccc(OCc2ccc(Cl)cc2Cl)cc1 | 9.75%
23 | O=C(O)c1ccc(NN=CC2=C(N3CCOCC3)/C(=C/c3ccccc3)CC2)cc1 | -0.54%
24 | N#Cc1ccc(C(=O)Nc2cccc3cccnc23)c(F)c1 | -11%
25 | CN(C)c1ccc(-n2cccc2/C=C2/SC(=Nc3ccc(F)cc3)NC2=O)cc1 | 11.2%
26 | CCCOc1ccc(Cn2c(O)cc(=O)[nH]c2=O)cc1 | -16.6%
27 | O=C(CSc1nc2ccccc2c(=O)[nH]1)Nc1nc(-c2ccc(Br)cc2)cs1 | 51.9% (active)

Row | SMILES | inhibition
28 | CCc1ccc(-c2cc(C(=O)NCc3ccco3)c3ccccc3n2)s1 | -10.6%
29 | COc1cccc(NC(=O)C(C)Oc2ccccc2)c1 (stereo not given) | -39.6%
30 | Cc1ccc(Nc2nc(Cl)c(C=O)s2)cc1 | -10.8%
31 | Cc1c(NC(=O)CSc2cccc3cccnc23)c(=O)n(-c2ccccc2)n1C | -0.79%
32 | Oc1c(CN2CCCC2)cc(COCc2ccccc2)c2cccnc12 | 14.7%
33 | COc1ccc(NC(=O)Cn2c(-c3ccc(OC)cc3)cn(-c3ccc(C)cc3)c2=O)cc1 | -12.7%
34 | COc1cccc(/C=C(/CC(=O)Nc2ccc(N3CCOCC3)cc2)c2nc3ccccc3s2)c1 | 30.2%
35 | Cc1c(N=Nc2ccc(N(C)C)cc2)c(=O)n(-c2ccccc2)n1C | -25.6%
36 | O=C(CSc1cccc2cccnc12)N/N=C/c1cccnc1 | -15.4%
37 | Cc1ccc(N=Cc2c(O)cc(C)oc2=O)c(C)c1 | -22.6%
38 | Cc1cc(OCC(=O)Nc2nccs2)c2c(C)c(C)c(=O)oc2c1 | 0.79%
39 | Cc1ccc2cc(C#N)c(NCCNC(=S)NCCCN3CCOCC3)nc2c1 | -15%
40 | CSC1=N/C(=C\C=C\c2cccs2)C(=O)S1 | 10%
41 | O=C(COc1cccc(F)c1)Oc1ccc(C(=O)c2ccccc2)cc1 | 8.62%
42 | CC(=O)Nc1ccccc1Sc1ccc2c3c(cccc13)C(=O)N(c1ccc(C)cc1)C2=O | -23%
43 | C=CC[n+]1c(-c2ccc(C)cc2)csc1NNC(=O)Nc1ccccc1 | 26%
44 | COc1ccc(-n2c(SCC(=O)Nc3sc4c(c3C#N)CCCC4)nnc2-c2ccc(O)cc2)cc1 | -2.87%
45 | C/C(=N/Nc1nc(-c2ccccc2)c(CC(=O)O)s1)c1ccccc1 | 4.1%
46 | Nc1nonc1-n1nnc(C(=O)N/N=C/c2cc(Br)ccc2O)c1CSC1=NCCS1 | -8.38%
47 | CCCCCCSc1ccc([C@@H]2[C@H]3C(=O)N(CC)C(=O)[C@H]3[C@]3(C(=O)OC)CCCCN23)cc1 | -13.2%
48 | CCOc1ccc(NC(=O)c2ccc(NC(=O)COC(=O)c3ccc(NC(=O)CC#N)cc3)cc2)cc1 | 10.8%
49 | N#Cc1c(-c2cccs2)nc(SCC(=O)c2ccc(Br)cc2)[nH]c1=O | 47% (active)
50 | COc1ccc(CC(=O)Nc2ccc(-c3nnc(-c4ccc(C)cc4)o3)cc2)cc1 | -21.6%
51 | COc1ccc(Cl)cc1NC(=O)CCS(=O)(=O)c1ccc(Br)cc1 | -0.68%
52 | CCOc1cc(/C=C2\SC(N3CCCC(C)C3)=NC2=O)ccc1O (stereo not given) | -18.9%
53 | CCN(CC)C(=O)CSc1nc2ccccc2n1CC(=O)N1CCN(c2ccccc2OC)CC1 | 8.93%
54 | COc1ccc2[nH]c(=O)c(-c3noc(-c4ccc(F)cc4)n3)cc2c1 | -20.1%

Row | SMILES | inhibition
55 | C=CCn1c(=S)[nH]c2scc(-c3ccco3)c2c1=O | 40.5% (active)
56 | CN=c1scc(-c2cc(OC)ccc2OC)n1/N=C/c1c(C)[nH]c2ccccc12 | 22.9%
57 | Cc1ccc(NC(=O)c2c(NC(=O)CCC(=O)O)sc3c2CCCCC3)cc1 | 20.7%
58 | CCOC(=O)N1CCC(NC(=O)C(NS(=O)(=O)c2ccc3c(c2)CCN3C(=O)CC)C(C)C)CC1 (stereo not given) | -20.7%
59 | Cc1ccc(Nc2ccccc2N)cc1 | -13.4%
60 | O=C1NC(=O)C2C1C(c1ccc([N+](=O)[O-])cc1)=NN2Cc1ccccc1 (stereo not given) | -11.1%
61 | CC(C)Cn1c(CCC(=O)O)ccc1-c1cccs1 | -47.9%
62 | CCNCc1cc2cc(C)ccc2[nH]c1=O | -21.9%
63 | CC(C)Oc1ccc(/C=C(\NC(=O)/C=C/c2ccco2)C(=O)NCCc2nc3ccccc3[nH]2)cc1 | -12%
64 | CCN1CCCC1CNC(=O)c1cc2c(=O)n(C)c3ccccc3c2n1C (stereo not given) | 5.3%
65 | CCOc1ccc(-n2c(O)c(/C=N/Nc3nnc(C)c(=O)[nH]3)c3ccccc3c2=O)cc1 | -6.64%
66 | O=C(CCS(=O)(=O)c1cccc2nonc12)NCCc1ccccc1Cl | -10.6%
67 | COc1ccc(CNC(=O)c2nnn(CC(=O)Nc3cc(C)cc(C)c3)c2N)cc1 | 5.49%
68 | Cc1sc2nc(COC(=O)C(NC(=O)c3ccc(Cl)cc3Cl)C(C)C)[nH]c(=O)c2c1C (stereo not given) | -38.9%
69 | CCc1ccc(NC(=O)CS(=O)CC(=O)NCCCc2ccccc2)cc1 (stereo not given) | -2.62%
70 | O=C(Nc1ccc(-c2nnc(-c3ccccc3)o2)cc1)c1ccc(Br)o1 | 35.4%
71 | Cc1cc(/C=N/Nc2ccc([N+](=O)[O-])cn2)c(C)n1-c1cccc(C(=O)O)c1 | -54.4%
72 | CCC(C)Cn1c(O)cc2nn(-c3nc4ccccc4s3)c(=O)c-2c1C (stereo not given) | -2.01%
73 | CS(=O)(=O)c1ccc2c(c1)SC1=NC(=O)/C(=C/c3ccco3)C(=N)N12 | 13%
74 | COc1cccc(-c2nn(-c3ccccc3)cc2/C=C(\C#N)C(=O)NCCCn2ccnc2)c1 | -13.9%
75 | Cc1nc2ccccc2nc(=O)c1NNc1ccc([N+](=O)[O-])cc1 | -26.6%
76 | CC(C)CC1C(=O)N(Cc2cn(Cc3ccco3)nn2)CCS(=O)(=O)N1Cc1ccc(-c2ccc(Cl)c(Cl)c2)cc1 (stereo not given) | -38.5%
77 | COC(=O)c1ccc(OCC(=O)NC(C)(C)C)cc1 | 6.02%
78 | C=CCn1c(SCC(=O)NCc2ccccc2)nnc1-c1cc(Br)ccc1O | -13%
79 | Cc1cc(/C=C2/SC(=O)N(CC(=O)N3CCCC3)C2=O)ccc1N1CCOCC1 | -23%
80 | CCOc1cc(/C=C2\SC(N3CCCCC3)=NC2=O)ccc1O | -18.1%
